# From PubChem BioAssay (EPA / NIEHS)
# Several values for one entry are separate records, joined by “and”; a condition that tells them apart may be missing. Identical values can stand only once. Inconclusive results are not listed. More than one record can exist for a structure, and the calls need not agree. Activity calls are given as the source filed them. The calls were made as follows, unless noted: active = hit-call score of the fitted dose curve at least 0.9, where 1 is the maximum; inactive = score below 0.9.
# Assays:
# [1] = TAMU_PeakParms_SingleDonor1434_Chronotropy: Texas A&M University (TAMU) 1.5-hr Human Induced Pluripotent Stem Cell (iPSC)-derived Cardiomyocytes Calcium (Ca+2) Flux Assay for Cardiotoxicity: Chronotropy (changes in peak frequency) (AID 2284217); conditions: actives raise or lower the signal
# Outline: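 iPSC-CMs, donor 1434; 4 conc (0.2–100 uM), 0.5% v/v DMSO, 90 min, 37C/5% CO2; Ca2+ flux fluorescence → peak.freq.avg; peak.freq.avg = 0 dropped; bidirectional fit vs DMSO; EC05 POD.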
# [2] = IUF_NPC1b_proliferation_BrdU_72hr: Leibniz Research Institute for Environmental Medicine (IUF) 72-hour Neural Progenitor Cell Bromodeoxyuridine (BrdU) Proliferation Assay (NPC1b) (AID 2284207)
# Outline: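 Proliferation of primary human neural progenitor cells: 72 h compound treatment at 37C, 5% CO2, pH 7.2-7.6, in EGF/FGF-containing medium. Readout is BrdU uptake (last 16 h) by chemiluminescent ELISA, normalised to DMSO.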
# [3] = IUF_NPC1a_proliferation_area_72hr: Leibniz Research Institute for Environmental Medicine (IUF) 72-hour Neural Progenitor Cell Proliferation Area Assay (NPC1a) (AID 2284208)
# Outline: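 Single 0.25–0.35 mm human fetal neural progenitor spheres in proliferation medium with EGF and FGF, exposed 72 h from plating without renewal at 37C, pH 7.2-7.6. Sphere area growth measured by automated phase-contrast imaging, relative to DMSO.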
# [4] = IUF_NPC1_viability_72hr: Viability Assessment at 72 hours in the Leibniz Research Institute for Environmental Medicine (IUF) Neural Progenitor Cell Proliferation Assay (NPC1) (AID 2284209)
# Outline: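 hNPC spheres, 1/well, EGF+FGF medium, 37C/5% CO2; dosed day 0, 72 h, no re-dosing. Resazurin reduction (alamar blue) fluorescence; DMSO = negative control/baseline; growth-factor-free wells as positive control.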
# [5] = CCTE_Mundy_HCI_Cortical_Synap_Neur_Matur_NeuriteSpotCountPerNeuriteLength: CCTE's Synaptogenesis and Neurite Maturation Assay in rat cortical cells for Neurite Spot Count per Neurite Length, Mundy Lab (AID 2284210)
# Outline: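 Primary rat cortical neurons, compound exposure DIV 7–12, 288.33 h endpoint. Hoechst, anti-MAP2 and anti-synaptophysin labelling; neurite-associated puncta per neurite length scored by automated imaging relative to DMSO controls.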
# [6] = CCTE_Mundy_HCI_Cortical_Synap_Neur_Matur_BPCount: CCTE's Synaptogenesis and Neurite Maturation Assay in rat cortical cells for Branch Point Count, Mundy Lab (AID 2284211)
# Outline: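 Rat primary cortical cultures, AraC added DIV 5; chemicals dosed DIV 7 through DIV 12. Fixed cells stained for MAP2, synaptophysin and Hoechst; neurite branch points counted by automated high-content imaging, fitted relative to DMSO.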
# [7] = CCTE_Mundy_HCI_Cortical_NOG_NeuriteCount: CCTE's Neurite Outgrowth Assay in rat cortical cells for Neurite Count, Mundy Lab (AID 2284212);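 also: cells fixed about two days after chemical exposure began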
# Outline: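 Neurite number per cell from high-content imaging of betaIII-tubulin immunostaining, with Hoechst nuclear counterstain.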
# [8] = CCTE_Mundy_HCI_Cortical_NOG_NeuriteLength: CCTE's Neurite Outgrowth Assay in rat cortical cells for Neurite Length, Mundy Lab (AID 2284213);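 as to AC50: neurites imaged about 48 to 50 h after chemical exposure began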
# Outline: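 Neurite length was read by high-content imaging of βIII-tubulin-labelled neurites in rat primary cortical cultures. Activity was fitted relative to DMSO.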
# [9] = CCTE_Mundy_HCI_Cortical_Synap_Neur_Matur_NeuriteLength: CCTE's Synaptogenesis and Neurite Maturation Assay in rat cortical cells for Neurite Length, Mundy Lab (AID 2284214)
# Outline: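 Rat cortical neurons, AraC at DIV 5; compound + media change DIV 7, end DIV 12 (288.33 h). Fix, MAP2/synaptophysin/Hoechst immunostain, automated HCI of neurite length vs DMSO.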
# [10] = CCTE_Mundy_HCI_Cortical_Synap_Neur_Matur_NeuriteSpotCountPerNeuron: CCTE's Synaptogenesis and Neurite Maturation Assay in rat cortical cells for Neurite Spot Count per Neuron Count, Mundy Lab (AID 2284215)
# Outline: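 Rat primary cortical cultures given AraC at DIV 5, dosed from DIV 7 to DIV 12 with media change. Fixed, stained for MAP2, synaptophysin and Hoechst; neurite-associated synaptophysin puncta per neuron quantified by high-content imaging versus DMSO.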
# [11] = CCTE_Mundy_HCI_Cortical_Synap_Neur_Matur_SynapseCount: CCTE's Synaptogenesis and Neurite Maturation Assay in rat cortical cells for Synapse Count, Mundy Lab (AID 2284218)
# Outline: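 Primary rat cortical culture; AraC DIV 5 to arrest glia; compound + media change DIV 7; terminated DIV 12. PFA/Hoechst fix, anti-MAP2 + anti-synaptophysin immunostain; HCI synapse count/neuron; DMSO = baseline.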
# [12] = CCTE_Mundy_HCI_hN2_NOG_NeuriteLength: CCTE's Neurite Outgrowth Assay in human hN2 cells for Neurite Length, Mundy Lab (AID 2284220; active = hit-call score of the fitted dose curve at least 0.9, where 1 is the maximum)
# Outline: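 Plate hNP1-derived neurons, then add chemical 2 h later as a 1/10 dilution. Stain with anti-βIII-tubulin then Alexa Fluor-488 secondary, and image automatically to measure neurite length.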
# [13] = CCTE_Mundy_HCI_hN2_NOG_NeuronCount: CCTE's Neurite Outgrowth Assay in human hN2 cells for Neuron Count, Mundy Lab (AID 2284221; active = hit-call score of the fitted dose curve at least 0.9, where 1 is the maximum)
# Outline: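 Read-out is the number of betaIII-tubulin-positive neurons imaged by automated high-content analysis, with DMSO as negative control.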
# [14] = CCTE_Mundy_HCI_Cortical_Synap_Neur_Matur_NeuriteCount: CCTE's Synaptogenesis and Neurite Maturation Assay in rat cortical cells for Neurite Count, Mundy Lab (AID 2284222);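 as to outcome: exposure from day 7 to day 12 in vitro with readout at day 12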
# Outline: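 Primary rat cortical cells were plated, treated with AraC at DIV 5, then exposed to chemicals from DIV 7 through DIV 12. After fixation and immunostaining for MAP2 and synaptophysin, imaging quantified neurites, with DMSO as the negative control.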
# [15] = CCTE_Mundy_HCI_Cortical_Synap_Neur_Matur_CellBodySpotCount: CCTE's Synaptogenesis and Neurite Maturation Assay in rat cortical cells for Cell Body Spot Count, Mundy Lab (AID 2284223)
# Outline: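 Primary rat cortical cultures, AraC added at DIV 5; dosed DIV 7 through DIV 12 […]. Fixed, stained for MAP2 and synaptophysin with Hoechst; cell body-associated synaptophysin puncta per neuron counted by high-content imaging, loss vs DMSO.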
# [16] = CCTE_Mundy_HCI_hNP1_Pro_ResponderAvgInten: CCTE's Proliferation Assay in human neuroprogenitor cells, Mundy Lab (AID 2284224; active = hit-call score of the fitted dose curve at least 0.9, where 1 is the maximum;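 also: human neural progenitor cells hNP1 derived from WA09 embryonic stem cells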)
# Outline: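 Proliferation was scored as BrdU labelling intensity in human neural progenitors derived from WA09 embryonic cells, measured 26.25 hours after chemical dosing. Activity was fitted relative to DMSO.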
structure (smiles),measurement,setting,value
CN1CSC(=S)N(C)C1,outcome,[1],inactive
COP(=O)(OC)OC=C(Cl)Cl,outcome,[2],inactive
same,AC50,[3],14.2 µM (active)
same,AC50,[4],91.4 µM (active)
same,outcome,[5],inactive
same,AC50,[6],49 µM (active)
same,outcome,[6],inactive
same,AC50,[7],77.3 µM (active)
same,outcome,[7],inactive
same,AC50,[8],57.5 µM (active)
same,outcome,[8],inactive
same,outcome,[9],inactive
same,AC50,[10],49 µM (active)
same,outcome,[10],inactive
same,AC50,[11],9.71 µM (active)
same,outcome,[11],inactive
same,outcome,[12],inactive
same,AC50,[13],0.355 µM (active)
same,outcome,[14],inactive
same,outcome,[15],inactive
same,outcome,[16],inactive
CNC(=O)CSP(=S)(OC)OC,outcome,[2],inactive
same,outcome,[3],inactive
same,outcome,[4],inactive
same,outcome,[5],inactive
same,AC50,[6],50 µM (active)
same,outcome,[6],inactive
same,outcome,[7],inactive
same,outcome,[8],inactive
same,AC50,[9],50 µM (active)
same,outcome,[9],inactive
same,AC50,[10],50 µM (active)
same,outcome,[10],inactive
same,AC50,[11],50 µM (active)
same,outcome,[11],inactive
same,AC50,[14],50 µM (active)
same,outcome,[14],inactive
same,outcome,[15],inactive
same,outcome,[16],inactive
O=S1OCC2C(CO1)C1(Cl)C(Cl)=C(Cl)C2(Cl)C1(Cl)Cl (configuration not stated),outcome,[2],inactive
same,outcome,[3],inactive
same,AC50,[4],2.63 µM (active)
same,AC50,[5],22.4 µM (active)
same,AC50,[6],15 µM (active)
same,AC50,[7],22.1 µM (active)
same,AC50,[8],23.8 µM (active)
same,AC50,[10],15 µM (active)
same,AC50,[1],4.73 µM (active)
same,AC50,[11],19.6 µM (active)
same,outcome,[14],inactive
same,AC50,[15],23.4 µM (active)
same,AC50,[16],23 µM (active)
CC1(c2ccc(Oc3ccccc3)cc2)OC(=O)N(Nc2ccccc2)C1=O (configuration not stated),outcome,[2],inactive
same,AC50,[3],39.6 µM (active)
same,outcome,[4],inactive
same,AC50,[5],37.6 µM (active)
same,AC50,[6],20.2 µM (active)
same,AC50,[7],55.8 µM (active)
same,AC50,[8],61.3 µM (active)
same,AC50,[9],44.1 µM (active)
same,AC50,[10],24.1 µM (active)
same,AC50,[11],40 µM (active)
same,AC50,[14],59 µM (active)
same,AC50,[15],79.9 µM (active)
same,outcome,[16],inactive
O=[N+]([O-])/N=C1\NCCN1Cc1ccc(Cl)nc1,outcome,[2],inactive
same,outcome,[3],inactive
same,outcome,[4],inactive
same,outcome,[5],inactive
same,outcome,[6],inactive
same,outcome,[7],inactive
same,outcome,[8],inactive
same,outcome,[9],inactive
same,outcome,[10],inactive
same,outcome,[11],inactive
same,outcome,[14],inactive
same,outcome,[15],inactive
same,outcome,[16],inactive
CC1(C)C(C=C(Cl)Cl)C1C(=O)OC(C#N)c1ccc(F)c(Oc2ccccc2)c1 (configuration not stated),AC50,[2],8.05 µM (active)
same,outcome,[3],inactive
same,outcome,[4],inactive
same,AC50,[5],82.7 µM (active)
same,outcome,[5],inactive
same,AC50,[6],49.9 µM (active) and 15 µM (active)
same,AC50,[7],77.2 µM (active)
same,outcome,[7],inactive
same,AC50,[8],79.7 µM (active)
same,outcome,[8],inactive
same,AC50,[9],33.1 µM (active) and 2.98 µM (active)
same,AC50,[10],72 µM (active) and 15 µM (active)
same,AC50,[11],77.9 µM (active)
same,outcome,[11],inactive
same,AC50,[14],73.6 µM (active)
same,outcome,[14],inactive
same,AC50,[15],87.1 µM (active)
same,outcome,[15],inactive
same,outcome,[16],inactive
